The target of test [1] is Rap guanine nucleotide exchange factor 3 (Homo sapiens) (UniProt O95398). Kind of test: Confirmatory qHTS for agonist of cAMP-regulated guanine nucleotide exchange factor 3 (EPAC1) (AID 1645881).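 Note: EPAC1 catalysed release of BODIPY-GDP from Rap1B seen as fluorescence loss; 100% = effect of cAMP agonist control; nearly all actives have a fitted effect of over 75% in size.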 For orientation: Quantitative high-throughput screening tests each substance at several concentrations.
Rap guanine nucleotide exchange factor 3 (Homo sapiens), sequence (O95398 whole entry, looked up): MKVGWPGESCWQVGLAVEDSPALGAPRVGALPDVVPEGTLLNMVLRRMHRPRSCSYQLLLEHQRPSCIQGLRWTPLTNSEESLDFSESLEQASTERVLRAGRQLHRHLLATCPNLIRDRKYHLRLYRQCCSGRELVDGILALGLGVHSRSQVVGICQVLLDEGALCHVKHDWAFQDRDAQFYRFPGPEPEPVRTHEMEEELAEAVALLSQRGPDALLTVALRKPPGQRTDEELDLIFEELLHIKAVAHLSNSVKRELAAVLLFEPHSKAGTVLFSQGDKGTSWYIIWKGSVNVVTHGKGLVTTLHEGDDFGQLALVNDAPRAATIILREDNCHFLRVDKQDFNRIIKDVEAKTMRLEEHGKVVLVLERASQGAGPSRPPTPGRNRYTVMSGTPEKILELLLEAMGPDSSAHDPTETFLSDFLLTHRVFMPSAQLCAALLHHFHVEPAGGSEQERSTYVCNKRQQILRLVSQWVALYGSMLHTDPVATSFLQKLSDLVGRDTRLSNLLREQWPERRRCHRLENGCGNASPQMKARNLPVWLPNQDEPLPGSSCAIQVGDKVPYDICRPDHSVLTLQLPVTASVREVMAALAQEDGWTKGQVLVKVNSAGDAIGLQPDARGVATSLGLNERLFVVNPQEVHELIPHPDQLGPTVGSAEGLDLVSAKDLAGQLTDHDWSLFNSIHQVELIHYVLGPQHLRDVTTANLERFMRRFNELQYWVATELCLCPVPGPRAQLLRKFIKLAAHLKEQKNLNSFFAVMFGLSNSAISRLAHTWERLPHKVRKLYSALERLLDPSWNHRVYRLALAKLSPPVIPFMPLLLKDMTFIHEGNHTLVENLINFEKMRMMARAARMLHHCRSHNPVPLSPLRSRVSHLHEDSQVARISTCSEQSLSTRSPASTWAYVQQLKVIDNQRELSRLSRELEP
The target in test [2] is Rap guanine nucleotide exchange factor 4 (Homo sapiens) (UniProt Q8WZA2). Nature of the test: Confirmatory qHTS for agonist of cAMP-regulated guanine nucleotide exchange factor 4 (EPAC2) (AID 1645884).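 Note: nucleotide exchange releases bodipy-GDP from Rap1 and this lowers its fluorescence; % is set by controls: 0 for no effect and ±100 for the full control effect; nearly all actives have a fitted effect of over 65% in size.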
Rap guanine nucleotide exchange factor 4 (Homo sapiens), sequence (Q8WZA2 whole entry, looked up): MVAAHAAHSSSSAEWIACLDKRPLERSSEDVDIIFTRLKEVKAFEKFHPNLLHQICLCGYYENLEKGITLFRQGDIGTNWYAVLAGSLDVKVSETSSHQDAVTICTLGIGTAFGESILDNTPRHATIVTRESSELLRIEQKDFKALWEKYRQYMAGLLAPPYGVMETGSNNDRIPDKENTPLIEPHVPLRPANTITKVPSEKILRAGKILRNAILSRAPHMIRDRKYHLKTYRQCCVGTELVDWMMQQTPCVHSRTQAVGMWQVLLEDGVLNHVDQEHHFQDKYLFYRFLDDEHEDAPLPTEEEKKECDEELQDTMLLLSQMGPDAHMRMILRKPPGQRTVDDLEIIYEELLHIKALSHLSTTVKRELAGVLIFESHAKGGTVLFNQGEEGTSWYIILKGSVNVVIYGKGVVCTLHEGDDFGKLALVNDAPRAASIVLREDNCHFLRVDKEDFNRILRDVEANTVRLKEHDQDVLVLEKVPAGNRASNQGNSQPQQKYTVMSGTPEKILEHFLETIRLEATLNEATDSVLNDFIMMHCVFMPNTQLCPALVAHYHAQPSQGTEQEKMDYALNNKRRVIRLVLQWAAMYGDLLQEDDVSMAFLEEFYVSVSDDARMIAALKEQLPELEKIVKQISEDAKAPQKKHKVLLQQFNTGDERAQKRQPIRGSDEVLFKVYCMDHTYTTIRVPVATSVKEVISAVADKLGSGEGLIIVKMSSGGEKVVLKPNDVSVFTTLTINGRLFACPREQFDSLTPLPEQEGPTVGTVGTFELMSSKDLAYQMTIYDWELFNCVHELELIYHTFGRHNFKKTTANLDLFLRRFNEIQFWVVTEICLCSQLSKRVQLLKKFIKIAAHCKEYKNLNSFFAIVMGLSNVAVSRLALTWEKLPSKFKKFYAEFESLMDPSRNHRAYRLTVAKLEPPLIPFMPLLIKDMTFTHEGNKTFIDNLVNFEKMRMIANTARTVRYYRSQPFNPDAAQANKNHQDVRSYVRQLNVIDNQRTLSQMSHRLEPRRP
For test [3] the target is unchanged. Nature of the test: Confirmatory qHTS for antagonist of cAMP-regulated guanine nucleotide exchange factor 4 (EPAC2) (AID 1645885). For activity change, negative = inhibition: % is set by controls: 0 for no effect and ±100 for the full control effect. Note: nearly all actives have a fitted effect of over 25% in size. Note: potency is the fitted concentration of half-maximal effect.
Test [4] deals with Rap guanine nucleotide exchange factor 3 (Homo sapiens) (UniProt O95398). Nature of the test: Counterscreen qHTS for agonist of cAMP-regulated guanine nucleotide exchange factor 3 (EPAC1) (AID 1645889). Note: % of control where 0% means no effect; nearly all actives have a fitted effect of over 40% in size. In outline: (§1)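 Rap1B–BODIPY-GDP (250 nM) with 50 uM GDP; compounds pin-transferred to 9.74 nM–152 uM final (activator) or from 7.32 nM upwards (inhibitor). Fluorescence Ex/Em 480/540 nm read at 5 and 30 min, then after adding cAMP or buffer, at room temperature.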
Background: The purpose of a counterscreen is to sort out artefacts and off-target activity.

Test [5] shares this target. Nature of the test: Counterscreen qHTS for antagonist of cAMP-regulated guanine nucleotide exchange factor 3 (EPAC1) (AID 1645888).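 Note: fluorescence loss as bound BODIPY-GDP is released from Rap1B; % of control where 0% means no effect.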 In outline:
as §1

Test [6] has as its target Cytochrome P450 3A4 (Homo sapiens) (UniProt P08684). Kind of test: qHTS Assay for Inhibitors and Substrates of Cytochrome P450 3A4 (AID 884). Note: potency is the fitted concentration of half-maximal effect; nearly all actives have a fitted effect of over 50% in size. In outline: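 20 nM human CYP3A4 with 25 uM Luciferin-PPXE (at KM) in 200 mM KPO4, preincubated 10 min with compound; NADPH regeneration started a 60 min RT reaction. Luciferin detected by luminescence, normalized to 57 uM ketoconazole as full inhibition.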

Test [7] shares this target. Kind of test: qHTS Assay for Activators of Cytochrome P450 3A4 (AID 885). Note: nearly all actives have a fitted effect of over 65% in size. In outline: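 Signal was normalized against complete inhibition by 57 uM ketoconazole. The reaction used 20nM CYP3A4 with 25uM Luciferin-PPXE, 10-min compound preincubation and a 60-min NADPH-supported step at RT.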
Test [8] in a line: Confirmation and Secondary Assay for Modulators of Hemoglobin Beta Chain Splicing at IVS2 654 locus (AID 910).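 Note: HeLa cells stably carrying EGFP split by mutant beta-globin IVS2-654 intron; % of control where 0% means no effect.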 In outline:
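HeLa cells stably expressing EGFP interrupted by β-globin IVS2-654 intron, seeded overnight in Opti-MEM/2% FCS, then treated 2 days at 37 °C. Restored splicing read as total peak GFP intensity per well by laser scanning cytometry (488 nm excitation, 500–520 nm emission); 500 nM antisense PNA as control.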

The nature of test [9]: Confirmation and Secondary Assay for Modulators of Hemoglobin Beta Chain Splicing at IVS2 705 locus (AID 930).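 Note: HeLa cells stably expressing the EGFP-705 splicing reporter; GFP fluorescence per well restored by corrected splicing of the IVS2-705 intron in EGFP; % of control where 0% means no effect.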 In outline: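 First, HeLa EGFP-705 cells are seeded at 500/well in Optimem with 2% FCS and left overnight. Next, compound or DMSO is added for 2 days. Finally wells are laser-scanned and total peak GFP intensity scored.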
The target in test [10] is Lysosomal acid glucosylceramidase (Homo sapiens) (UniProt P04062). Nature of the test: Glucocerebrosidase-p2 (AID 348; in the data active = potency below about 10 µM; note: potency is the fitted concentration of half-maximal effect). Particulars: purified GBA, blue fluorogenic substrate, 40 min. In outline:
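Compounds titrated from 0.6 nM upwards against 0.2 nM enzyme in pH 5.9 citric acid/KH2PO4, taurocholate, tween-20; blue fluorogenic substrate 80 uM, 40 min room temperature, stopped and read Ex 365/Em 440 for AC50.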

Test [11] is described as follows: AP1 Signaling Pathway (AID 357; active = well fitted curve in either direction with a large enough effect, not every such curve was filed as active;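 note: ME-180 reporter cells stimulated with EGF at its EC50 level; % is set by controls: 0 for no effect and ±100 for the full control effect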). Particulars: ME-180 AP-1-bla reporter, EGF-induced, beta-lactamase ratio, 5 h; at 7.69 µM (top of the series) unless noted. In outline:
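Titration-series screen for positive or negative modulators of EC50 EGF-induced signaling in ME-180 cells carrying an AP-1-driven beta-lactamase reporter. After 5 hours at 37 degrees Celsius, CCF4 460nm/530nm emission ratio gave %Activity; AC50 values derived.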

Test [12] in a line: Stat Signaling Pathway (AID 446; active = well fitted curve in either direction with a large enough effect, not every such curve was filed as active;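 note: ME-180 cervical cancer cells given 40 pM IL-6 alongside compound; SIE-controlled beta-lactamase reporter measured as 460/530 nm FRET emission ratio; % is set by controls: 0 for no effect and ±100 for the full control effect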). In outline: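 Reporter line: ME-180 cervical carcinoma, SIE-beta-lactamase. Treatment: compound with 40 pM IL-6, 5 hrs, 37 C, in low-serum OPTI-MEM with 10 mM HEPES pH 7.3. Detection: 460/530 nm fluorescence.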
Test [13] concerns the target Glucocorticoid receptor (Homo sapiens) (UniProt P04150). Kind of test: GR-GFP Redistribution (AID 450;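 active = compounds whose dose series gives a full or clear partial fitted curve of increased nuclear translocation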; note: potency is the fitted concentration of half-maximal effect). Particulars: U2OS GR-GFP nuclear translocation, laser cytometry, 2 h.
Test [14] shares this target. Kind of test: GR-EFC Redistribution (AID 451; calls by dose curve; note: potency is the fitted concentration of half-maximal effect). Particulars: CHO-K1 GR-EFC translocation, beta-gal luminescence, 2 h. In outline:
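CHO-K1 cells expressing nuclear EA and GR-ED fragments of b-gal; compounds titrated up to 46 uM final, 2 h at 37 C. GR nuclear translocation read as complemented b-gal luminescence after 1 h RT detection.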

Test [15] deals with Mitogen-activated protein kinase 10 (Mus musculus) (UniProt Q61831). Kind of test: JNK3 AlphaScreen Assay (AID 530; active = well fitted curve in either direction with a large enough effect, not every such curve was filed as active;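 note: kinase came from lysate of stimulated human HepG2 cells; signal reports phosphorylation of biotinylated GST-cJun 1-79 at Ser73 with 10 µM ATP; % is set by controls: 0 for no effect and ±100 for the full control effect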). In outline: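 Pre-activated (IL-1β/TNFα) JNK3 in HepG2 lysates phosphorylates biotin-GST-cJun(1-79), 10 uM ATP; anti-phospho-cJun(Ser73) AlphaScreen read at room temperature, pH 7.6 Tris buffer. Compounds pre-incubated 15 min as titrations.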
Test [16] deals with 3',5'-cyclic-AMP phosphodiesterase 4B (Homo sapiens) (UniProt Q07343). Nature of the test: qHTS Assay for Inhibitors of PDE-IV (AID 607; active = well fitted activation curve with a large enough effect in the main read-out, with a control signal flat, not every such curve was filed as active; note: % of control where 0% means no effect). In outline:
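Cell-based read-out of cAMP via a modified cyclic nucleotide-gated channel and membrane potential dye (535/590 nm) in HEK293 cells expressing PDE4 endogenously. Compounds tested up to 22.9 uM final; 100 uM RO 20-1724 reference.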

In test [17] the target is Cytochrome P450 2C19 (Homo sapiens) (UniProt P33261). Kind of test: qHTS Assay for Inhibitors and Substrates of Cytochrome P450 2C19 (AID 899). Note: potency is the fitted concentration of half-maximal effect; nearly all actives have a fitted effect of over 60% in size. In outline:
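5 nM human CYP2C19 with 10uM Luciferin-H EGE (at KM) in 50mM KPO4, compound preincubated 10 min at 37C, then NADPH regeneration for 60 min at 37C. Luciferin read by luminescence after detection reagent; normalized to 57uM ketoconazole as full inhibition.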

Each structure is given as a SMILES string. Values without a mark were called inactive. Inconclusive results are not listed. Calls of active or inactive are those of the source. Unless noted, calls come from the whole dose curve; as a rule, active = well fitted curve in the direction sought with a large enough effect; inconclusive = small, poorly fitted or top-dose-only effect, or another doubt; inactive = no such curve, though single readings can be large; an effect the other way counts as inactive or inconclusive.

Glucocorticoid receptor (Homo sapiens), sequence (P04150 whole entry, looked up): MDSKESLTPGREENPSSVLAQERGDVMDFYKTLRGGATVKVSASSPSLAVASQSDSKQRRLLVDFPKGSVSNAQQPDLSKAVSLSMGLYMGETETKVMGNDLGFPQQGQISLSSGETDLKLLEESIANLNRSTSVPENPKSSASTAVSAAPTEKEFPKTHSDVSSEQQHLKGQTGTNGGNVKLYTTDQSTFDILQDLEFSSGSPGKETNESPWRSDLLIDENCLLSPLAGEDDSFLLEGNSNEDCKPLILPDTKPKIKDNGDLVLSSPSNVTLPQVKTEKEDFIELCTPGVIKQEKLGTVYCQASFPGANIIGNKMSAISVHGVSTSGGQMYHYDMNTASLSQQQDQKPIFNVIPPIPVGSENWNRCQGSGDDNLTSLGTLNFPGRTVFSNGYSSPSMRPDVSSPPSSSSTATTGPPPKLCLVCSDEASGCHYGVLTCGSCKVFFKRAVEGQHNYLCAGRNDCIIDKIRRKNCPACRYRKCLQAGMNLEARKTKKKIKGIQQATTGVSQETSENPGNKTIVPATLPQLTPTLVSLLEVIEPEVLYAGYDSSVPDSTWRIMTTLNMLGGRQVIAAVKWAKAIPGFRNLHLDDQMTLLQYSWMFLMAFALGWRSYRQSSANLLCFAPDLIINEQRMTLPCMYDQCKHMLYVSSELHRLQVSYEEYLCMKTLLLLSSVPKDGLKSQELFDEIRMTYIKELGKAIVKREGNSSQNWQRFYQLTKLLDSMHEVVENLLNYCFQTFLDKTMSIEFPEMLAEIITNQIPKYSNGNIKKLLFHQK
Cytochrome P450 3A4 (Homo sapiens), sequence (P08684 whole entry, looked up): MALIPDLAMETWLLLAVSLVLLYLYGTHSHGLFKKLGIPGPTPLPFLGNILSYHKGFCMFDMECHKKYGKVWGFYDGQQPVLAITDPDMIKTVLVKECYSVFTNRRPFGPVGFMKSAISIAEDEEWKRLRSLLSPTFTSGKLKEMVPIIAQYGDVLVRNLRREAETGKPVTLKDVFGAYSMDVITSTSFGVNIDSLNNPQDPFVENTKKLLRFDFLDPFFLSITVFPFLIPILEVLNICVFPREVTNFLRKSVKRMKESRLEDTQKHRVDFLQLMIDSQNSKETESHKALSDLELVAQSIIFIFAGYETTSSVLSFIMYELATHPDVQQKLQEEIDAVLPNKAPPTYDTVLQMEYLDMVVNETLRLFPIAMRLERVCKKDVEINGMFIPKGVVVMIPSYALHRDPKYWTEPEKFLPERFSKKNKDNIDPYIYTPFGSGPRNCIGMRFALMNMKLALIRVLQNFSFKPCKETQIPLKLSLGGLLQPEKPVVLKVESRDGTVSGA
3',5'-cyclic-AMP phosphodiesterase 4B (Homo sapiens), sequence (Q07343 whole entry, looked up): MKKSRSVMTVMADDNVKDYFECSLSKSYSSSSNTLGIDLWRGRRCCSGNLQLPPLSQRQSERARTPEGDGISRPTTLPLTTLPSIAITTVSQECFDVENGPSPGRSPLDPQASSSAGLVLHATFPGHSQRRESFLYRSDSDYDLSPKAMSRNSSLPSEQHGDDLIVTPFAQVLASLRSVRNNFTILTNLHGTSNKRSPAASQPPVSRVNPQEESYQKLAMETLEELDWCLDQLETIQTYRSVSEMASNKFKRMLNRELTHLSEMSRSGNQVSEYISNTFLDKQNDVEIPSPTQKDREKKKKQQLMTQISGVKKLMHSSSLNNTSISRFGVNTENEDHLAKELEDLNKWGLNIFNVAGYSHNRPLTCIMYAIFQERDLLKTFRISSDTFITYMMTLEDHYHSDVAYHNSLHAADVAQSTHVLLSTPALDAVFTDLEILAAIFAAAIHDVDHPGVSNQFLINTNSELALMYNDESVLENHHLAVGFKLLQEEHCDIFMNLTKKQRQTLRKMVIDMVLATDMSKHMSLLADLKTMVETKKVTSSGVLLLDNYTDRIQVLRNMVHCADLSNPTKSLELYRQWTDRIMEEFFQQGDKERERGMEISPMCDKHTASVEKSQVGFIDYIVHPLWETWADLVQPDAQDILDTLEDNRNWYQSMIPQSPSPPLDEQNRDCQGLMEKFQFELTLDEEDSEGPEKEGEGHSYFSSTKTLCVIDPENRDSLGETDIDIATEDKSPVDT
Lysosomal acid glucosylceramidase (Homo sapiens), sequence (P04062 whole entry, looked up): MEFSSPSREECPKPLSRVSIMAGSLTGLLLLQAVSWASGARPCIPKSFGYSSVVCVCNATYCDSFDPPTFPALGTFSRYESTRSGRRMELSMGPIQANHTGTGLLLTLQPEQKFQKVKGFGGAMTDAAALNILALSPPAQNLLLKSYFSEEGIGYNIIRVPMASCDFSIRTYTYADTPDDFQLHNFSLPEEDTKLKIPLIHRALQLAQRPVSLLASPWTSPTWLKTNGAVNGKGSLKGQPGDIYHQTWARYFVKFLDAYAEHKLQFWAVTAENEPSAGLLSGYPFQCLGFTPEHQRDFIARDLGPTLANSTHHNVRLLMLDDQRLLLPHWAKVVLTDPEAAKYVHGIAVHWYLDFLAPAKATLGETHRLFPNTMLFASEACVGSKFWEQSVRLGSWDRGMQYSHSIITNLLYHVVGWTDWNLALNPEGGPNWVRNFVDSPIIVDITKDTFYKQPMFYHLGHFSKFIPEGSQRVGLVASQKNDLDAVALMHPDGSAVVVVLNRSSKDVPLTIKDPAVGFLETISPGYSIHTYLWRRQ
Cytochrome P450 2C19 (Homo sapiens), sequence (P33261 whole entry, looked up): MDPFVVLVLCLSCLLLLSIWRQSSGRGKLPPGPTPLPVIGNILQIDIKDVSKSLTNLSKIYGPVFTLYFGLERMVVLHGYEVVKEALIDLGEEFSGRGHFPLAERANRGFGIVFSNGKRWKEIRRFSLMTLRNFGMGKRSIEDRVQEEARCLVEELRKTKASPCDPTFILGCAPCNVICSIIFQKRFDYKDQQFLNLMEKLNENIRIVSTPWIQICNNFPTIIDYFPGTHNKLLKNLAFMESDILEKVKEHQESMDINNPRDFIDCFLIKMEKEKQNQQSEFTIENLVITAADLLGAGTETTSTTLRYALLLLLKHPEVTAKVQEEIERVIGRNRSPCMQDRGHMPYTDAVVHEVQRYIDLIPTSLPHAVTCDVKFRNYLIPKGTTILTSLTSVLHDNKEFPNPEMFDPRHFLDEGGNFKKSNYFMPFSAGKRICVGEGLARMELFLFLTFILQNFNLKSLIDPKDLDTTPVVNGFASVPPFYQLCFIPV

`CCCn1c(/C=C/c2ccco2)nc2ccccc21`: the Potency result in test [1] and in [3] was “inactive” each time. Moreover, the activation is -2.96% [at 17.1 µM, percent relative to cAMP agonist control] in test [2] and 26.1% [at 30.8 µM] in test [4].

For the compound `CCCCC(=O)N(C)c1c(CC)nc2c(OCc3ccc(C(F)(F)F)cc3)cccn12`, the Potency result in test [1] was “inactive”. Also, the activation in [2] is 3.08% [at 17.1 µM, percent relative to cAMP agonist control]. Moreover, the activity change, negative = inhibition in test [5] is -15.6% [at 30.8 µM].

Consider `Cc1ccccc1C(=O)Nc1ccccc1N1CCCCC1`, for which the Potency entry in test [1], in test [2] and in [5] was “inactive” each time.

Turning to `C[n+]1cccc2c(Br)ccc([O-])c21`, the Potency entry in test [1], in [2] and in test [5] was “inactive” throughout.

On to `COc1ccc(-c2sc3ccc(OC)cc3c2C#CCCO)cc1`, for which the Potency entry in [1], in test [2] and in test [5] was “inactive” in each case.

As for `Cc1cc(NC2=CC(=O)C(=O)c3ccccc32)no1`, the Potency entry in test [1], in [2] and in test [5] was “inactive” throughout.

As for `CCOc1ccccc1NC(=O)C1COc2ccccc2O1` (stereo not given), the Potency result in test [1], in [2] and in test [5] was “inactive” in each case.

For the compound `O=c1c(O)c(-c2ccccc2)oc2ccc3occc3c12`, the Potency in test [6] is 3.16 µM (active); in test [3], 5.55 µM (active). In [7], the call was inactive. Moreover, the Potency entry in test [8], in test [9], in test [1] and in [2] was “inactive” each time.

Turning to `CC(C)=CCc1c2c(c3occ(-c4ccc(O)cc4)c(=O)c3c1O)C=CC(C)(C)O2`, the outcome in test [7] was inactive. Moreover, the Potency entry in test [8], in [9], in test [1], in [2] and in [3] was “inactive” throughout.

As to `C#Cc1ccc([C@@H]2C=C(C(=O)NCc3ccccc3)O[C@H](OCC)[C@H]2CCCO)cc1`, the Potency result in test [1], in test [2] and in test [5] was “inactive” each time.

For `Cc1cc(NS(=O)(=O)c2ccc(NC(=S)NC(=O)/C=C/c3ccccc3)cc2)no1`, the Potency entry in test [1] is “inactive”. The activation in [2] is 1.85% [at 17.1 µM, percent relative to cAMP agonist control]. Further, the activity change, negative = inhibition in test [5] was -2.1% [at 30.8 µM].

Consider `COc1ccc(C)cc1NC(=O)c1ccc2c(SCC(=O)O)c3c(nc2c1)CCCC3`, for which the Potency result in test [1], in test [2] and in test [5] was “inactive” in each case.

Turning to `Cc1ccc(S(=O)(=O)Oc2cccc(/C=N/Nc3ccc(C(=O)O)cc3)c2)cc1`, the Potency result in [1], in [2] and in test [5] was “inactive” throughout.

Turning to `Nc1nc(N)c(-c2cccc(C(F)(F)F)c2)c(Cc2cccc(C(F)(F)F)c2)n1`, the Potency in [10] is more than 11.4 µM; in test [13], more than 46 µM; in [14] it was more than 9.22 µM; in [17], 2.51 µM (active). Moreover, the activity change, negative = inhibition is 11.9% in [11] and 3.36% [at 11.4 µM] in test [15]. In addition, in test [12], the compound was called inactive. The Potency result in test [16], in test [1], in test [2], in [3] and in test [4] was “inactive” in each case. Also, the activity change, positive = activation in [7] was -31.2% [at 11.4 µM].

With `O=C(c1cc(C(F)(F)F)cc(C(F)(F)F)c1)N1CCC2(CCCN(c3ncccn3)C2)CC1`, the results for the Potency in [10], in test [14] and in test [3] were more than 11.4 µM, more than 46 µM and 44.1 µM (active), respectively. The activity change, negative = inhibition in test [11] was -18.2%. Also, the outcome in [12] and in test [7] was inactive. The Potency result in [16], in test [1] and in [2] was “inactive” in each case.

On to `Cc1cccc(NC(=O)CNC(=O)CCc2nc3sc4c(c3c(=O)[nH]2)CCCC4)c1C`, for which the Potency entry in [1], in test [2] and in [5] was “inactive” throughout.

On to `Cc1nc(-c2ccc(C(=O)Nc3cccc(Br)c3)cc2)cs1`, for which the Potency result in [1], in test [2] and in test [5] was “inactive” each time.

Take `O=C(CN1C(=O)/C(=C2/SC(=S)N(CCS(=O)(=O)O)C2=O)c2ccccc21)Nc1cccc(Br)c1`: the Potency result in test [1], in [2] and in [5] was “inactive” in each case.

Turning to `Cc1ccc(/C=C2/SC(=S)N(c3ccc(S(=O)(=O)Nc4nccs4)cc3)C2=O)cc1`, the Potency result in test [1], in test [2] and in [5] was “inactive” each time.

Turning to `CCOC(=O)C1=C(C)N=c2s/c(=C/c3ccc(OCC(=O)O)cc3)c(=O)n2C1c1ccc(F)cc1` (stereo not given), the Potency result in [1], in [2] and in test [5] was “inactive” each time.

Regarding `COc1ccc(-c2nn3c(-c4cccc(C)c4)nnc3s2)cc1OC`, the Potency entry in [1], in test [2] and in test [5] was “inactive” each time.

For `COc1ccc(CCN2C(=O)CSC2=Nc2ccc(C(C)C)cc2)cc1OC`, the Potency result in [1], in [2] and in [5] was “inactive” each time.

`COc1ccc(-c2nc3ccccc3nc2-c2ccccc2)cc1`: the Potency result in test [1], in [2] and in [5] was “inactive” throughout.

Consider `Cc1ccc(S(=O)(=O)/N=C2\C=C(NS(=O)(=O)c3ccccc3)C(=O)c3ccccc32)c(C)c1`, for which the Potency entry in test [1] was “inactive”. In addition, in test [2], the activation was 5.26% [at 17.1 µM, percent relative to cAMP agonist control]. Further, in [5], the activity change, negative = inhibition was -5.99% [at 30.8 µM].

As to `CCOc1ccc(S(=O)(=O)Nc2nc3ccccc3nc2-n2ccc(=NC(=O)c3cccs3)cc2)cc1`, the Potency entry in [1], in test [2] and in [5] was “inactive” throughout.

Take `O=C1C(O)=C(O)C(=O)c2ccccc21`: the Potency entry in [1], in test [2] and in [5] was “inactive” in each case.

On to `Cc1ccc(-c2ccc(CN3C(C(C)C)C(=O)N(Cc4cn(CCC5OCCO5)nn4)CCS3(=O)=O)cc2)c(C)c1` (stereo not given), for which the Potency result in test [1], in test [2] and in test [5] was “inactive” throughout.

The record behind these values is PubChem BioAssay (NCATS).
